Data reported in the supplement of paper PMC11732987, “Enantioselective OTUD7B fragment discovery through chemoproteomics screening and high-throughput optimisation” (Communications Chemistry, 2025).

Legend:
Assay in all cases: log2 ratio of Biotin-Ahx-Ub-VS probe labelling (fragment/DMSO); higher = less target engagement (more negative = stronger competition), active = hit call of the paper (q ≤ 0.05, log2 ratio ≤ -1)
Details in all cases: compound concentration: 200 uM; treatment time: 3 h
USP42 = target: T1, USP42 (UniProt Q9H9J4)
T1 sequence (whole entry): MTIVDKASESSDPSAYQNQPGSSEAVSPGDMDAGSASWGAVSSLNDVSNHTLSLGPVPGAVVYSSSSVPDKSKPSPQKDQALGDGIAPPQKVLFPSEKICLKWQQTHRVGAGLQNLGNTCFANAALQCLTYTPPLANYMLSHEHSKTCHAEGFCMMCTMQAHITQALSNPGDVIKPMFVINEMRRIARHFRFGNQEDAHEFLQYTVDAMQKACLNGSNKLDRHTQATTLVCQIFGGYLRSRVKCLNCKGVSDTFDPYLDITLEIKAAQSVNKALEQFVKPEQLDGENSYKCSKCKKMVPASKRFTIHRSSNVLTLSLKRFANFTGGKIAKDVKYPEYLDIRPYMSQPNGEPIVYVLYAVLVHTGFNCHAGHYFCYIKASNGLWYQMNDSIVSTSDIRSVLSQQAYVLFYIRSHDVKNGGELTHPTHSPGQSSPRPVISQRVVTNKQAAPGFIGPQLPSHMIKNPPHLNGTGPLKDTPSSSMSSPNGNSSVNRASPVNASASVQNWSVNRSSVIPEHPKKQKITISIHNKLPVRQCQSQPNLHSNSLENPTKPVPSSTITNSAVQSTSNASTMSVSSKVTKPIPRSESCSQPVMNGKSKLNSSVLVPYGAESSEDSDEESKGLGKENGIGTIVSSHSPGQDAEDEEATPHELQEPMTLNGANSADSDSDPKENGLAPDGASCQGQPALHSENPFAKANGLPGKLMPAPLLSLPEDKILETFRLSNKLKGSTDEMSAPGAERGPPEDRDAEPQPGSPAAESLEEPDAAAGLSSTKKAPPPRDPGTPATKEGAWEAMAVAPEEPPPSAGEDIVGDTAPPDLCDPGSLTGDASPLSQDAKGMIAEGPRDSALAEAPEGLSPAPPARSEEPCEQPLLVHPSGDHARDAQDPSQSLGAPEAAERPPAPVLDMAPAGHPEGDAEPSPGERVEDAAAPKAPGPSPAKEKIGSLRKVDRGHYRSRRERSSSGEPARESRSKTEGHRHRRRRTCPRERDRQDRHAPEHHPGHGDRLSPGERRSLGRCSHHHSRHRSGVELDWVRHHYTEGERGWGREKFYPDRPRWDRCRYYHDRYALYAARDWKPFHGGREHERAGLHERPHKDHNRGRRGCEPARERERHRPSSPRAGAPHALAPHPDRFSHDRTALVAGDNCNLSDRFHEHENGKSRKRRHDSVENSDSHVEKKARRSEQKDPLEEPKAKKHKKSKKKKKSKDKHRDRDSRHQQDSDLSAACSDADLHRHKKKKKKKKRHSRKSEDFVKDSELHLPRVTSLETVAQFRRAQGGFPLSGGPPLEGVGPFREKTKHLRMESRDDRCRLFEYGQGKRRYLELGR
Method in brief: (§1)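 Labelled DUBs from HEK293T lysate were NeutrAvidin-enriched, digested with LysC and trypsin, and run by diaPASEF LC-MS/MS. Before that, each 495 µg sample in Tris/CHAPS/IGEPAL buffer with protease inhibitors was treated in triplicate with fragment at 200 µM or vehicle for 3 h, then with Biotin-Ahx-Ub-VS at 0.5 µM final for 1 h. Values are average log2 ratios of fragment over vehicle by unpaired t-test, based on global-median-normalised Spectronaut label-free quantities from proteins with ≥2 unique peptides.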

USP46 = USP46 (UniProt P62068)
USP46, sequence (P62068 whole entry): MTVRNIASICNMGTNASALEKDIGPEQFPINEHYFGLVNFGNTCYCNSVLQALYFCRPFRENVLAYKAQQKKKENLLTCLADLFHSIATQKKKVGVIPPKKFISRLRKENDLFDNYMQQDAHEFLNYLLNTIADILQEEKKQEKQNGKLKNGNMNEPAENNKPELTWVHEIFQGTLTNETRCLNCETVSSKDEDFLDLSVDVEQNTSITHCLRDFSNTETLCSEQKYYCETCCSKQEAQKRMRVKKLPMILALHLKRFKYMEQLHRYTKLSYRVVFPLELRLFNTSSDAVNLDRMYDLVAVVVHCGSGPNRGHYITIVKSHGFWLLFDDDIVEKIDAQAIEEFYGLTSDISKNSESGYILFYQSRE
Method in brief: as §1

USP47 = target: T2, USP47 (UniProt Q96K76)
T2 sequence (whole entry): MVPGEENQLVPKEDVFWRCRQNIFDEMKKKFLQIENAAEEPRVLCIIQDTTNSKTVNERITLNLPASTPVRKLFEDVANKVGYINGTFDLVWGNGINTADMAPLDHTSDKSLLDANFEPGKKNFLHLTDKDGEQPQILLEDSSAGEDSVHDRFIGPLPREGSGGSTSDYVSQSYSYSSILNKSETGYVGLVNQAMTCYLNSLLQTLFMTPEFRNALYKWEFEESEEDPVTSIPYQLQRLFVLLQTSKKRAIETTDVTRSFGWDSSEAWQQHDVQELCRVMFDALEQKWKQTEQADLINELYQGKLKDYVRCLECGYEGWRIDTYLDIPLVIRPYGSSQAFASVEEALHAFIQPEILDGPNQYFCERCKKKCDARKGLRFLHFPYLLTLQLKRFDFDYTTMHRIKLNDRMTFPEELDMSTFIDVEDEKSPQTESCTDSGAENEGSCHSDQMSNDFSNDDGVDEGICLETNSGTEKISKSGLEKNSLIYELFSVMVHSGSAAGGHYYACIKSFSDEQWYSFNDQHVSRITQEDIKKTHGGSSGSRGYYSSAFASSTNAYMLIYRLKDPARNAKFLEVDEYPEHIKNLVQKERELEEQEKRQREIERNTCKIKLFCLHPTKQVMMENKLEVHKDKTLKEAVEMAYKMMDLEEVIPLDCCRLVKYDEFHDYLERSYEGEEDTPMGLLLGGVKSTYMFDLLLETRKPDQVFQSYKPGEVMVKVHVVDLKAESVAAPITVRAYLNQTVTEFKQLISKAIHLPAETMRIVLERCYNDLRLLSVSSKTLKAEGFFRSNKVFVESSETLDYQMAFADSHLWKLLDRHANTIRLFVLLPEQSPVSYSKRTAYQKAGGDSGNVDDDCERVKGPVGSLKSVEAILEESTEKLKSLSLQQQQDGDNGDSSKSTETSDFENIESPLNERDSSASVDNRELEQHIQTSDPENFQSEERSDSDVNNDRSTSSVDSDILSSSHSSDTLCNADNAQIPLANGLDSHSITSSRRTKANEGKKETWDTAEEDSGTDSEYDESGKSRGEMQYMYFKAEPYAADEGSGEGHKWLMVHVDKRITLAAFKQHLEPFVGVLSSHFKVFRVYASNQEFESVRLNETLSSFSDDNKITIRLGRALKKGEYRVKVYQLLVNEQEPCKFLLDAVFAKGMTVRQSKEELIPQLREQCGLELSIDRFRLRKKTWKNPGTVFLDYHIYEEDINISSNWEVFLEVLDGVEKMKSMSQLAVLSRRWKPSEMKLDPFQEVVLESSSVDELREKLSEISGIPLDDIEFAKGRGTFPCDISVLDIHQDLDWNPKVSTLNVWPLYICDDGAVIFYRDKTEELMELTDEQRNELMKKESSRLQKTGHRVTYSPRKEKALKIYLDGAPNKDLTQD
Method in brief: as §1

USP48 = target: T3, USP48 (UniProt Q86UV5)
T3 sequence (whole entry): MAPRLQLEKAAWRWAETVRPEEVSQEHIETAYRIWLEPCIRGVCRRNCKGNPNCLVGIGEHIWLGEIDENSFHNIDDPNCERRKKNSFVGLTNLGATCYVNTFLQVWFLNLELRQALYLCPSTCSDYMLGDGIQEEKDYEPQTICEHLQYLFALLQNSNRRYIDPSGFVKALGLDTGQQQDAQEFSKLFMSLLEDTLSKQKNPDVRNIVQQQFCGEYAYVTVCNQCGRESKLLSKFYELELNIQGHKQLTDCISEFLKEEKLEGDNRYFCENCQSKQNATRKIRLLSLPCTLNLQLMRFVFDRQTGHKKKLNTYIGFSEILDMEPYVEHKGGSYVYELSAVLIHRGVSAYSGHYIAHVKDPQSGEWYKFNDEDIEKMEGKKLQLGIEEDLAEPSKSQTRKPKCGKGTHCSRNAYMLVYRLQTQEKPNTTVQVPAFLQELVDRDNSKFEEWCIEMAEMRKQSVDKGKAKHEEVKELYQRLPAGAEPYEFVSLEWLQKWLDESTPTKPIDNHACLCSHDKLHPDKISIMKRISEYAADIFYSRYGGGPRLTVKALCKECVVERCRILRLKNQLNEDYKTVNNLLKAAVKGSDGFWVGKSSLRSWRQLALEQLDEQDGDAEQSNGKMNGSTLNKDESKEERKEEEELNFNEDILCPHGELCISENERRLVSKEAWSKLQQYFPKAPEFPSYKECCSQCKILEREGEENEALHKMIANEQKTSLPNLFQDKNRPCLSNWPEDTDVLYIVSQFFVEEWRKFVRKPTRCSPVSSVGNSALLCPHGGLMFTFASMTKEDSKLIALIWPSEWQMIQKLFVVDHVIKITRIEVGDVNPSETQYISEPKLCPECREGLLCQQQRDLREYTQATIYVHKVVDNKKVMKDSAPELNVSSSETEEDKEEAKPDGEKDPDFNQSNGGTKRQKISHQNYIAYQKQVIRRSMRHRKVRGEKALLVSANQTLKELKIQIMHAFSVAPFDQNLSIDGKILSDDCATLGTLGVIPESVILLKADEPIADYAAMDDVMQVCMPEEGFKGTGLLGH
Method in brief: as §1

USP5 = target: T4, USP5 (UniProt P45974)
T4 sequence (whole entry): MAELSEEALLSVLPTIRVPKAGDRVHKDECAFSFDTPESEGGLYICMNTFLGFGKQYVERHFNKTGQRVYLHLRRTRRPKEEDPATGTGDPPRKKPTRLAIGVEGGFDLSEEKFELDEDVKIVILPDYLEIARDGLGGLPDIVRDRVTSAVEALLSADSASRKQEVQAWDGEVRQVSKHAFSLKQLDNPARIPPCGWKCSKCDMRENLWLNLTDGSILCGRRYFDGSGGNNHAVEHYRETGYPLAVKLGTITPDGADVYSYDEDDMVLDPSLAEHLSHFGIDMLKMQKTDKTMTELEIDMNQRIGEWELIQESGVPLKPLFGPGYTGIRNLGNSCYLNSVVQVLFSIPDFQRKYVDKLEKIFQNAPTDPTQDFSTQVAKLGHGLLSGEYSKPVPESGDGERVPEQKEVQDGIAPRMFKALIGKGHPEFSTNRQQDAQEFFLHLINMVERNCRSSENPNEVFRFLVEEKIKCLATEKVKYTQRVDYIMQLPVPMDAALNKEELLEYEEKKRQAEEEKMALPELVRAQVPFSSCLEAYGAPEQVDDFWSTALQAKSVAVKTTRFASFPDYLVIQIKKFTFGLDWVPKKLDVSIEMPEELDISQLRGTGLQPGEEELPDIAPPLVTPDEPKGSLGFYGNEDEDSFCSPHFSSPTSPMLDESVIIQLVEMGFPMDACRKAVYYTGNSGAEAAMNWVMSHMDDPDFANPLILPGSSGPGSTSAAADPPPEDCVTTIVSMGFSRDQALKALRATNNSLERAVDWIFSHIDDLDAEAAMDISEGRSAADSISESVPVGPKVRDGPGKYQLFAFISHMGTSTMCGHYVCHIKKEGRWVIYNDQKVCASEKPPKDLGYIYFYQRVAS
Method in brief: as §1

USP54 = USP54 (UniProt Q70EL1)
USP54, sequence (Q70EL1 whole entry): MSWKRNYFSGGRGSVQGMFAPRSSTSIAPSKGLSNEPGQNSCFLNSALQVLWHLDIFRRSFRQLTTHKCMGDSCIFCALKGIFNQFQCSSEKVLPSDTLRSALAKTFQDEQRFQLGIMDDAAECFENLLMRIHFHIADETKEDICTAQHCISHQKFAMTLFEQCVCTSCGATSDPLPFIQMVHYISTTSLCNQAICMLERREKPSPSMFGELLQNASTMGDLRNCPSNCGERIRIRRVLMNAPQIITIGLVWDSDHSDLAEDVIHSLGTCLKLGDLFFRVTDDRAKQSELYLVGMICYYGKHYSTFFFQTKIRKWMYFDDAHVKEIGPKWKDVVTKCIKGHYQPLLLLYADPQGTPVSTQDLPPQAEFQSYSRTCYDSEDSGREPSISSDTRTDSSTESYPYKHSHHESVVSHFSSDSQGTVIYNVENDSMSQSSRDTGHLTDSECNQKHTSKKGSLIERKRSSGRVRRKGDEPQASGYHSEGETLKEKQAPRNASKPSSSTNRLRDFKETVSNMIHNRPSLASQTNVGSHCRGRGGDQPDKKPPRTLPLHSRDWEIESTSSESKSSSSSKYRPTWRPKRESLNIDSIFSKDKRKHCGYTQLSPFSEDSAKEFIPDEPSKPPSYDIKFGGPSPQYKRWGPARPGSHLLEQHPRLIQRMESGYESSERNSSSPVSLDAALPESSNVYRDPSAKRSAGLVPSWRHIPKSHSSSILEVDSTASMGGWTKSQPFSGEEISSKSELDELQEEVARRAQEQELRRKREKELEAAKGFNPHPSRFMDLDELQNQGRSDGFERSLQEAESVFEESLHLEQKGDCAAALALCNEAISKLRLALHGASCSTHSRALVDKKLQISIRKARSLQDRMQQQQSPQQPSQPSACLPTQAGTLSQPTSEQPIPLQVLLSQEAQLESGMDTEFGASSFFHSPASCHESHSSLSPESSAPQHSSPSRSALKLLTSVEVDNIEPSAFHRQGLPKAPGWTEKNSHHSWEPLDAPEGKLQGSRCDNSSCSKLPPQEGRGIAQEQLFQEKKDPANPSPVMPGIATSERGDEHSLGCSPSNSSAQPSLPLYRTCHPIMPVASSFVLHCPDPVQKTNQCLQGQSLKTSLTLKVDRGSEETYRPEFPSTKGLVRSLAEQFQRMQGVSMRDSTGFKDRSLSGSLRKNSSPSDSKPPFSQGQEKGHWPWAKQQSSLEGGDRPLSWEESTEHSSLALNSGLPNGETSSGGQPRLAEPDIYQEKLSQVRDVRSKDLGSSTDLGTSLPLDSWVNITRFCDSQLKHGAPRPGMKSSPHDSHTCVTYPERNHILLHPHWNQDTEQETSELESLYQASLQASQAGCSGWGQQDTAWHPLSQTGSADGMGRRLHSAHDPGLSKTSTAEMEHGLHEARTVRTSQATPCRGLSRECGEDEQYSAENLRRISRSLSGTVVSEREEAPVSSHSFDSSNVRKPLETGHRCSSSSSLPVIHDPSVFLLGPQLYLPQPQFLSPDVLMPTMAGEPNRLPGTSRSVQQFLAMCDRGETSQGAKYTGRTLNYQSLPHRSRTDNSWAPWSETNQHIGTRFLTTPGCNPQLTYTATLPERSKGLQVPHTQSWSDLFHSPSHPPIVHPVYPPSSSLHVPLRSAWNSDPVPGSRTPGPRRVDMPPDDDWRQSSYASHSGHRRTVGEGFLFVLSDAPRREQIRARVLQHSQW
Method in brief: as §1

USP7 = USP7 (UniProt Q93009)
Method in brief: as §1

USP8 = target: T5, USP8 (UniProt P40818)
T5 sequence (whole entry): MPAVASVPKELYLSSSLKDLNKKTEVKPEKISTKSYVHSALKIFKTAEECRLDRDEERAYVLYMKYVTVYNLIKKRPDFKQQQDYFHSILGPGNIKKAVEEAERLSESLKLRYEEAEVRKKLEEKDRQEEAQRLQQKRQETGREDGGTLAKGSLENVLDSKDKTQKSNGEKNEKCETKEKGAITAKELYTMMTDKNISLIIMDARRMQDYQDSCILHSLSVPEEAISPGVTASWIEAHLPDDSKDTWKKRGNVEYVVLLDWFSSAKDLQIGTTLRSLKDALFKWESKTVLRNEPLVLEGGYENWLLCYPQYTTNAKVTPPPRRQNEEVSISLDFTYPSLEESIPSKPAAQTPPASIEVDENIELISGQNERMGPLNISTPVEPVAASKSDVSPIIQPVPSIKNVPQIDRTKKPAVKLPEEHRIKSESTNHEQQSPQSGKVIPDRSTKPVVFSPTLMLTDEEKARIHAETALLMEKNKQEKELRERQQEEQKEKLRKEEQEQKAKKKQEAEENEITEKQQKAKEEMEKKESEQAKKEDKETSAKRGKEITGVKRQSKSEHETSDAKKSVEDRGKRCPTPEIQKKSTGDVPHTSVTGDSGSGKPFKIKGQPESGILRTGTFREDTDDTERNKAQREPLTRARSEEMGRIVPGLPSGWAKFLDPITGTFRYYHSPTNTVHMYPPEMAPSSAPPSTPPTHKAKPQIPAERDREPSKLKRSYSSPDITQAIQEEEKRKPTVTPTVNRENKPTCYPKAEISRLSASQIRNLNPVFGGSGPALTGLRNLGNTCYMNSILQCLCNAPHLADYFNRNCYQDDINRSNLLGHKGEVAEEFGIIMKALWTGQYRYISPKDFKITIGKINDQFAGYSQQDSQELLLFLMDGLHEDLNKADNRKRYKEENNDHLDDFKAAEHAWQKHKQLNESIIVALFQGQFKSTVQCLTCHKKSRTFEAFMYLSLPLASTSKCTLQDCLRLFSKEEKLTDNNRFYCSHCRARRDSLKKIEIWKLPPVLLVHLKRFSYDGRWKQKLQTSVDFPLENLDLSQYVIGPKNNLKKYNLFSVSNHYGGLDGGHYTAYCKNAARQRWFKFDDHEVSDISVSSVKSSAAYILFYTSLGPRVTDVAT
Method in brief: as §1

USP9X = USP9X (UniProt Q93008)
USP9X, sequence (Q93008 whole entry): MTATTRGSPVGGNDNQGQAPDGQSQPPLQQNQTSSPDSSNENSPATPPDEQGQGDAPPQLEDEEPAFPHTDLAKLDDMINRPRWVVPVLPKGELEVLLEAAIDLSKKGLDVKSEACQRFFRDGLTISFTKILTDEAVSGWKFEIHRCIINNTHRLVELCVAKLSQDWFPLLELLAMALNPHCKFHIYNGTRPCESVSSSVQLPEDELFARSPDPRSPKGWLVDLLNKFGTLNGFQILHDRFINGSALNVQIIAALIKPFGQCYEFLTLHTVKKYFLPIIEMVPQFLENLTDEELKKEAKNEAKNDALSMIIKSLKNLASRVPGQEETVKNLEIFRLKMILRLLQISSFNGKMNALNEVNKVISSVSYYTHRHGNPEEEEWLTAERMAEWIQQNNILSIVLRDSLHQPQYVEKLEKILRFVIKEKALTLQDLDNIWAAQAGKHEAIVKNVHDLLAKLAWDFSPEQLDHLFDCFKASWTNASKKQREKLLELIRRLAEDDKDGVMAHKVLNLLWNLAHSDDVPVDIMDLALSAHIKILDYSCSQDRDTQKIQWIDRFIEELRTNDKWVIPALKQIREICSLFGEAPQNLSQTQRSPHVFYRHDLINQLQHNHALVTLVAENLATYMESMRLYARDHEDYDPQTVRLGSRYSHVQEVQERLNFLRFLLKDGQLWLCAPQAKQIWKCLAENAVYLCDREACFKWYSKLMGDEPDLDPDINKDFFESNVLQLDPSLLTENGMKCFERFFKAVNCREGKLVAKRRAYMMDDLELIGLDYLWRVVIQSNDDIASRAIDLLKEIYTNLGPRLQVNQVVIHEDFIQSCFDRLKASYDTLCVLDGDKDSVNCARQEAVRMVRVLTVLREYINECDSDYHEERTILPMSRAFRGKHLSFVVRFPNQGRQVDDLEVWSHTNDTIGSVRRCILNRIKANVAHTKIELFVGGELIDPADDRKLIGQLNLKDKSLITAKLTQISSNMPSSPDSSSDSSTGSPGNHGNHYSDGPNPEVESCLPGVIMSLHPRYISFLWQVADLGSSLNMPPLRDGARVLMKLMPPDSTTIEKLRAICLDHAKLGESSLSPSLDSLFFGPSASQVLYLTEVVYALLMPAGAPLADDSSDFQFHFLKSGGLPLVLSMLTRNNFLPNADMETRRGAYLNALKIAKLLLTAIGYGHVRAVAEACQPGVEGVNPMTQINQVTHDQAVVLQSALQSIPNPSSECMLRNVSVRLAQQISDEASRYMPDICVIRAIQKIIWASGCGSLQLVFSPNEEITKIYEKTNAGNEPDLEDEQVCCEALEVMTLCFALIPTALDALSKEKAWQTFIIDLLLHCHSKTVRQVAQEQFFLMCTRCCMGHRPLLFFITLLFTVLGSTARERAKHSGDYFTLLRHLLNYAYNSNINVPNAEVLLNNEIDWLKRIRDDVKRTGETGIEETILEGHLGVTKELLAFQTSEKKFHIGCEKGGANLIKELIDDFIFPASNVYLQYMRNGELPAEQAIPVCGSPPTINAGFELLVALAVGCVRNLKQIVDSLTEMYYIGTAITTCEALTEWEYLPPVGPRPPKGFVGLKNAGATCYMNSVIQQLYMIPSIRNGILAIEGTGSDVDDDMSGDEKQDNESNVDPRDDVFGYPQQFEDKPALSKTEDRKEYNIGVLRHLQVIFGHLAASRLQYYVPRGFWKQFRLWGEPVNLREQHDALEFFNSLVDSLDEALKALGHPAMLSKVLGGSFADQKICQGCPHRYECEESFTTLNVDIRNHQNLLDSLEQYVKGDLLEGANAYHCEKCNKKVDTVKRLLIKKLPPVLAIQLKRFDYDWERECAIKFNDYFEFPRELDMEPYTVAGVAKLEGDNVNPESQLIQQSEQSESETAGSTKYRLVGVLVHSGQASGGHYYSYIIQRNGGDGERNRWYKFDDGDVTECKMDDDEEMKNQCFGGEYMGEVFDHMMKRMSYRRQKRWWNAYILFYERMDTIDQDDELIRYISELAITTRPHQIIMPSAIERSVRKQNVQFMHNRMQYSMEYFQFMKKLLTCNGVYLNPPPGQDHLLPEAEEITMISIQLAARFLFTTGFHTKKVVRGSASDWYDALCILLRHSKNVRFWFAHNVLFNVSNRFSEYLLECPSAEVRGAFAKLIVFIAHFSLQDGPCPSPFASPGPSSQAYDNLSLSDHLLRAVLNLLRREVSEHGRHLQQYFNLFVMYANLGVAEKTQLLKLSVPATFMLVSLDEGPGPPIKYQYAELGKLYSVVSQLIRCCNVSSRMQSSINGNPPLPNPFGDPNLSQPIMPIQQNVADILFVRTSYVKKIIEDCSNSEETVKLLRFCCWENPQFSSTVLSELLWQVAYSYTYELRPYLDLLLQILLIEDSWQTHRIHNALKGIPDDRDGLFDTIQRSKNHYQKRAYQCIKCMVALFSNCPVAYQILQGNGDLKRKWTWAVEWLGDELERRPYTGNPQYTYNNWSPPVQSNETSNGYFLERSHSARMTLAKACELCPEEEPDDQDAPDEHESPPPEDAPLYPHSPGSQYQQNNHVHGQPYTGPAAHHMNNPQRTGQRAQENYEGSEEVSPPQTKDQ
Method in brief: as §1

UniProt O00487 = target: UniProt O00487
UniProt O00487, sequence (O00487 whole entry): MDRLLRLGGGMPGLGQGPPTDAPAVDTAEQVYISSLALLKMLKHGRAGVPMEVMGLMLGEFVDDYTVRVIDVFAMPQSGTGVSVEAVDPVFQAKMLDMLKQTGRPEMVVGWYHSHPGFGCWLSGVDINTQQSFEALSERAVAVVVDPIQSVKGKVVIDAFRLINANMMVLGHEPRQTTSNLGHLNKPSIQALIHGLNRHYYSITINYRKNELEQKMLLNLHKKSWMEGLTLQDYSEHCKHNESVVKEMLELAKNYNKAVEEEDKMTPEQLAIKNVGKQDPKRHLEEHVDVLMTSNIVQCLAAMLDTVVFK
Method in brief: as §1

Measured: log2 ratio of Biotin-Ahx-Ub-VS probe labelling

O=C(O)C1Cc2ccccc2CN1C(=O)CCl (stereo not given)
inactive: USP42 -0.449 | USP46 -0.111 | USP47 -0.301 | USP48 -0.543 | USP5 -0.0229 | USP54 0.788 | USP7 -0.333 | USP8 -0.283 | USP9X -0.449 | UniProt O00487 -0.262
